Potency and affinity values are given separately. The source made the active and inactive calls. No rule for the calls is given here.
target: Kelch-like ECH-associated protein 1 (Homo sapiens) + Nuclear factor erythroid 2-related factor 2 (Homo sapiens) (UniProt Q14145+Q16236); assay: Keap1-Nrf2 protein-protein interaction inhibitors, dose response, biochemical, fluorescence polarization, cherry-picked samples (AID 588683); details: Keap1/Nrf2 peptide fluorescence polarization, plate reader; series mostly up to 26 µM; activity change, negative = inhibition: at the top concentration;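 also: Kelch domain of Keap1 binding a fluorescein-labelled 9mer Nrf2 peptide; more negative means stronger inhibition of peptide binding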
Sequence (Q14145 whole entry, looked up, the tested form may be a part): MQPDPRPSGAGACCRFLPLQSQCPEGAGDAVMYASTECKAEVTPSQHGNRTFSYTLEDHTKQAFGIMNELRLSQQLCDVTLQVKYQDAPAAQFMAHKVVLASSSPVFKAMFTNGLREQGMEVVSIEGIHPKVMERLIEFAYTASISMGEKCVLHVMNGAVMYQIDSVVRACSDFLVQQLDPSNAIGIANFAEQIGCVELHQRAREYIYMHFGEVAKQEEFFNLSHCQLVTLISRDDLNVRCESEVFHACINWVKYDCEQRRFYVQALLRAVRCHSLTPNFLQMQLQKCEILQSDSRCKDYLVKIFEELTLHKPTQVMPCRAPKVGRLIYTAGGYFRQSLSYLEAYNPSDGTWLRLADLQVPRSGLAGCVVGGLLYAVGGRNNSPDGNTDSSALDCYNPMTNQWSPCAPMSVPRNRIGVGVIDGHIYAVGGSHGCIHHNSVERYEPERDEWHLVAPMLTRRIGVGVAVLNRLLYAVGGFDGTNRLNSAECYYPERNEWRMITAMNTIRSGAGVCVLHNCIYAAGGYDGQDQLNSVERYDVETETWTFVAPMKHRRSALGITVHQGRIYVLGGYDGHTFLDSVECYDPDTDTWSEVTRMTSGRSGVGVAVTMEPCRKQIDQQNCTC
Sequence (Q16236 whole entry, looked up, the tested form may be a part): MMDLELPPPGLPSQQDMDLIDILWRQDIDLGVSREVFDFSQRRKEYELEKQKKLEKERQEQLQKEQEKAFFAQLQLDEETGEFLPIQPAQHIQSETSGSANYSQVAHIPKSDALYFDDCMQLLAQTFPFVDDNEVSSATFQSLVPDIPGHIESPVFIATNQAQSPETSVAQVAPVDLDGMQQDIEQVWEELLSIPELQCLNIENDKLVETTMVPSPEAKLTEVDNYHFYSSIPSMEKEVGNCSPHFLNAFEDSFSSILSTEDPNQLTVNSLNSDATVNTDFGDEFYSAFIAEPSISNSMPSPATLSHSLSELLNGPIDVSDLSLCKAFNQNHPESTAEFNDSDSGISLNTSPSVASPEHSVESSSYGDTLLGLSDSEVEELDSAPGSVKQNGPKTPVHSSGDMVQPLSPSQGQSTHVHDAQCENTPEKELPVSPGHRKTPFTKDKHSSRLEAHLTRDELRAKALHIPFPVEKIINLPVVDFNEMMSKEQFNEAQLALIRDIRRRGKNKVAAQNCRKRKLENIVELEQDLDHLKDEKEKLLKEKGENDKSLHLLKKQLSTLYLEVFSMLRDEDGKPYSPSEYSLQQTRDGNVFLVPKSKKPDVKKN

Activity change, negative = inhibition, inactive:
COc1cc2c3nnc(-c4ccc(F)cc4)c-3cn(Cc3ccccc3F)c2cc1OC 129%, Cc1ccc(O)c(C(=O)c2cnc3c(c2)c(C)nn3-c2ccccc2)c1 -0.847%, Cc1[nH]nc2c1C(CC(C)C)C(C#N)=C(N)O2 (stereo not drawn) 0.372%, COc1cc(/C=C/CN2CCN(CCC(C)C)C(CCO)C2)ccc1O (stereo not drawn) -10.6%, CC(C)(C)c1ccccc1NC(=O)NC1CCN(Cc2c(F)cccc2Cl)CC1 -6.22%, CC(OC(=O)c1ccc([N+](=O)[O-])o1)C(=O)NC1CCCCC1C (stereo not drawn) -13.6%, C=CCOc1ccc(C2OC34CCCCC3C(C#N)(C#N)C2(C#N)C(=N)O4)cc1 (stereo not drawn) -12.7%, CC(=O)C1C(c2ccc(F)cc2)c2c(noc2C)CC1(C)O (stereo not drawn) -4.11%, CC1Cc2cc(/C=C3/SC(N4CCC(C(N)=O)CC4)=NC3=O)ccc2O1 (stereo not drawn) -0.857%, CN1C(=O)c2cccc3c(S(N)(=O)=O)ccc1c23 -6.58%, Cc1ccc(Cn2c(=N)c(C(=O)NC3CCCC3)cc3c(=O)n4ccccc4nc32)cc1 -7.84%, CCC(=O)c1cn(CC(=O)Nc2ccc(OC)cc2)c2ccccc12 2.85%, CCN1CCN(S(=O)(=O)c2ccc(Cl)c(C(=O)NC3CCC(C)CC3)c2)CC1 (stereo not drawn) 4.11%, CC1(C)CC(=O)C2=C(C1)OC(N)=C(C#N)C2c1ccccc1[N+](=O)[O-] (stereo not drawn) -23.5%, COc1cc(C#Cc2c(C=O)n(C)c3ccccc23)cc(OC)c1 -4.77%, CCc1cc[n+](-c2nc([O-])sc2C=O)cc1 -13.4%, C=CCOc1ccc(CNc2ccc(NC(=O)CC(C)C)cc2)cc1OC -7.58%, O=C(O)CC(Cn1cnnn1)c1ccccc1 (stereo not drawn) -3.47%, CCCCC1OC2(C)OC(=N)C1(C#N)C(C#N)(C#N)C2c1ccccc1 (stereo not drawn) -7.41%, CC[C@H](C)[C@H](NC(=O)OCc1ccccc1)C(=O)OCC(=O)N1CCN(c2ccc(F)cc2)CC1 -5.51%, CCOC(=O)c1c(C)[nH]c(C(=O)COC(=O)c2cccnc2Cl)c1C 9.03%, COc1ccc(C=Nc2cccnc2N)cc1 -5.56%, CCn1nnnc1SCC(=O)N(C)C1CCS(=O)(=O)C1 (stereo not drawn) -6.23%, CCOC(=O)c1c(C)oc2c1c(C=NCCO)c(O)c1ccccc12 -7.78%, CC1(C)CC(=O)C2=C(C1)OC(N)=C(C#N)[C@@H]2c1ccccc1[N+](=O)[O-] -13.3%, Cc1ccc(S(=O)(=O)NCC(=O)OCC(=O)Nc2ccc3c(c2)OCCO3)cc1 -2.89%, O=c1[nH]c(-[n+]2ccccc2)c(/C=N/NC([S-])=Nc2ccccc2)s1 -0.642%, COC(=O)N/N=C/c1cn(Cc2ccccc2Cl)c2ccccc12 -4.96%, CN(CC(=O)Nc1cc(C(F)(F)F)ccc1-n1cncn1)Cc1ccccc1N1CCOCC1 -7.48%, CN(C)c1ccc(/C=N/NC(=O)CCC(=O)NCc2ccccc2)cc1 -5.52%, Cc1ccccc1NC(=O)c1sc(NC(=O)C2CC2)nc1C -1.61%, COc1ccccc1NC(=O)C(C)OC(=O)C1COc2ccccc2O1 (stereo not drawn) -9.11%, CC1(C)CC(=O)C(N=Nc2c(F)cccc2F)=C(O)C1 1.16%, Cc1ccc(S(=O)(=O)N2CCCCC2)cc1NC(=O)c1ccccc1Cl -12.1%, CN(C)c1ccc2cc(S(=O)(=O)O)cc(O)c2c1 1.03%, O=C1NC(c2cc(Cl)cc([N+](=O)[O-])c2O)Nc2ccccc21 (stereo not drawn) -16.2%, O=C(COC(=O)c1ccncc1)Nc1cccc2ccccc12 11.9%, Cc1ccc(OC(C)C(=O)N2CCN(c3ccccn3)CC2)cc1 (stereo not drawn) -5%
